Data: PubChem BioAssay (NCI)
The panel holds about 79,000 compounds, 15% with a hit somewhere; the sample as a whole holds those more often. Unmarked numbers belong to inactive results. The source made the active and inactive calls. Cut-off read from the data, not from the text of the source: active = growth inhibition above about 70%; inactive = the rest.

Tests used:
[1] = NCI Yeast Anticancer Drug Screen. Data for the rad50 strain (AID 155);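 note: 0% = growth of vehicle-only cultures of the same strain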; details: S. cerevisiae rad50 strain growth inhibition; at 50.0 µM; stronger effect = higher value
How it was run: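 DNA repair mutant yeast, compound exposure, growth read-out; inhibition is taken relative to vehicle.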

[2] = NCI Yeast Anticancer Drug Screen. Data for the mec2-1 strain (AID 157); details: S. cerevisiae mec2-1 strain, at 50.0 µM, stronger effect = higher value
How it was run: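 Growth inhibition is read against vehicle-treated controls after compound exposure of the mec2-1 yeast strain, which is defective in DNA damage repair or cell cycle control.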

[3] = NCI Yeast Anticancer Drug Screen. Data for the sgs1 mgt1 strain (AID 161);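 note: 0% = growth of cultures given vehicle only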; details: S. cerevisiae sgs1 mgt1 strain, at 50.0 µM, stronger effect = higher value
How it was run: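 Growth of a repair-deficient yeast mutant was monitored after compound treatment and expressed as inhibition relative to vehicle-treated cultures.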

[4] = NCI Yeast Anticancer Drug Screen. Data for the cln2 rad14 strain (AID 165);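 note: 0% = growth equal to vehicle treated cultures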; details: S. cerevisiae cln2 rad14 strain, at 50.0 µM, stronger effect = higher value
How it was run: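 Growth inhibition, relative to vehicle-treated controls, is the read-out. The test organism is a yeast strain with defined genetic alterations, cln2 rad14.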

[5] = NCI Yeast Anticancer Drug Screen. Data for the bub3 strain (AID 167); details: S. cerevisiae bub3 mutant strain, at 50.0 µM, stronger effect = higher value
How it was run: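 In this screen, a yeast mutant lacking normal mitotic checkpoint function is challenged with compound. Relative growth versus vehicle gives the inhibition value.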

[6] = NCI Yeast Anticancer Drug Screen. Data for the mlh1 rad18 strain (AID 175); details: S. cerevisiae mlh1 rad18 strain growth inhibition; at 50.0 µM; stronger effect = higher value
How it was run: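 Cells of a genetically altered yeast strain, deficient in DNA damage repair, were treated with compound. Their growth was then compared with that of vehicle-treated cultures to give inhibition.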

Row | SMILES | growth inhibition [1] | growth inhibition [2] | growth inhibition [3] | growth inhibition [4] | growth inhibition [5] | growth inhibition [6]
1 | O=C=Nc1cccc([N+](=O)[O-])c1 | -0.65% | -5.7% | -0.75% | -5.05% | -27.9% | -40.5%
2 | O=C(Nc1ccc([N+](=O)[O-])cc1Cl)c1ccc(C(=O)Nc2ccc([N+](=O)[O-])cc2Cl)cc1 | -6.4% | -1.75% | -1.85% | 31.3% | 1.95% | 0.55%
3 | COc1ccc(NC(=O)C(=O)C(C(=O)c2ccccc2)C2OC(=O)c3ccccc32)c([N+](=O)[O-])c1 (stereo not drawn) | 8.85% | 5.6% | -23.2% | 26.1% | 28.4% | 8.1%
4 | COc1ccc(NC(=O)CCCC(=O)CC(=O)c2ccc(Cl)cc2)c(OC)c1 | 32.6% | 13.2% | -0.95% | -20% | -1.95% | 18.1%
5 | COC(=O)Nc1ccc(NC(=O)c2cscn2)c(NC(=O)OC)n1 | 1.55% | 2.7% | -2.3% | -4.05% | 5.75% | -3.45%
6 | CCCC(C)(C#N)c1ccc(OC)cc1 (stereo not drawn) | 33.8% | 13.2% | 31.6% | 1.65% | 32.4% | -11.8%
7 | O=C1OC(c2ccccc2)(c2ccc(Cl)cc2)CC1/C=C(\c1ccccc1)c1ccc(Cl)cc1 (stereo not drawn) | -2% | 6.65% | 6.6% | -10.4% | -7.4% | 3.65%
8 | Cn1c(=O)oc2cc(Br)ccc21 | -8.9% | 0.7% | -3.1% | 18.9% | 23% | -67.8%
9 | CCN(CC)CCCO | 27.8% | -12.3% | -7.75% | -8.8% | -4.6% | 20.1%
10 | Cc1ccccc1OCC(O)COC(=O)CCS(=O)(=O)O (stereo not drawn) | -25.1% | -7% | -7.85% | 8.1% | 37.2% | -6.3%
11 | CCOC(=O)/C=C(\C)c1ccc(OC)cc1 | 7.2% | -22.4% | -3.3% | -7.5% | -8.7% | 11.8%
12 | c1ccc(C2CCN3c4ccc5ccccc5c4NCC23)cc1 (stereo not drawn) | 36% | 68% | 45.6% | 14.5% | 88.8% (active) | 67.3%
13 | O=CC1N=C(Cc2ccccc2)OC1=O (stereo not drawn) | 25.6% | 10% | -6.2% | -4.55% | -7.35% | 8.2%
14 | O=S1c2ccc(Cl)cc2CC(SSC2Cc3cc(Cl)ccc3S(=O)c3ccccc32)c2ccccc21 (stereo not drawn) | 18.5% | -35.6% | -7.65% | 6.15% | 10.5% | -9%
15 | CCNC(=O)C(C(=O)OCCN(CC)CC)c1ccccc1 (stereo not drawn) | 2.05% | 5.7% | -3.3% | -1.05% | -14.7% | 16.7%
16 | Cc1coc2c1C1OC(=O)C3(C/C=C\C(C)C2)OC13 (stereo not drawn) | 0.15% | -32.6% | -2.55% | -6.3% | -13.9% | -5.95%
17 | COc1cc2c(oc(=O)c3c4occc4cc(OC)c23)c2cccc(O)c12 | -31.6% | -47% | -37.2% | -13.6% | -24.8% | -56.2%
18 | N#CCCCCN1CCOCC1 | 10.3% | -7.5% | -21.7% | 22.1% | -8.9% | 20.7%
19 | CNC(=O)c1n[nH]c(=S)[nH]c1=O | -7.4% | -4.9% | 0.8% | -52.8% | -6.7% | -7.5%

Row | SMILES | growth inhibition [1] | growth inhibition [2] | growth inhibition [3] | growth inhibition [4] | growth inhibition [5] | growth inhibition [6]
20 | CC(=O)OCC(C)CCC(C)COC(C)=O (stereo not drawn) | -22.2% | -9.4% | -21.8% | -11.4% | 0.45% | -31.6%
21 | C/C(N)=N/C(=O)OCCOC(=O)/N=C(\C)N | -2.25% | 8.3% | -9.35% | -5.3% | 15% | 1.9%
22 | O=[N+]([O-])c1cc(Cl)cc2c1nc(NCCCO)c1ccccc12 | -0.8% | 7.35% | -0.3% | -7.95% | -7.65% | 27.9%
23 | O=c1cc(O)n(C2=NCCN2)[nH]1 | -6.45% | -23.6% | -0.2% | 16.2% | -12.5% | -9.95%
24 | CCC(C)C(C(=O)OCCC[N+]1(C)CCCCC1)c1ccccc1 (stereo not drawn) | 49.9% | -6.75% | 18.2% | -4.4% | 5.75% | 14%
25 | COc1ccc(CCNC(=S)NC(=O)c2ccc(Cl)c(Cl)c2)cc1OC | 47.6% | 47% | 68.3% | 49.5% | 44.4% | 56%
26 | O=C1c2ccccc2C(=O)c2c1c([N+](=O)[O-])c1c(c2[N+](=O)[O-])OCO1 | 7.15% | 0.15% | 21.8% | -0.15% | 14.1% | 31.2%
27 | CCCCCCCCCCCCCCCCCCCCCCCCCCCCCCS(=O)(=O)Cl | 14.7% | 28.1% | 16.9% | 18.8% | 33.9% | -18.9%
28 | O/N=C(/C(=N\O)c1ccco1)c1ccco1 | -26.1% | -46.5% | -13.8% | 2.45% | -24.1% | -8.3%
29 | CC(C)(C)C1=CC(=N/N=c2\scc(-c3ccccc3)n2Cc2ccccc2)C=C(C(C)(C)C)C1=O | 17.4% | -4.6% | -5.35% | -29.5% | -11.6% | -2.6%
30 | CC(=O)NCc1cc2c3c(c1)CCCN3CCC2 | 6% | -7.15% | 4.15% | -32.5% | 0.1% | -4.8%
31 | COc1nc(NC2OC(COC(C)=O)C(OC(C)=O)C(OC(C)=O)C2OC(C)=O)c(-c2csc(N)n2)c(=O)n1C (stereo not drawn) | -6.6% | -26.2% | -18.8% | 4.35% | -11.3% | -4.55%
32 | CC1=NN(C(=O)CC(=O)Nc2cccc(Cl)c2)C(=O)C1N=Nc1ccc(C(=O)O)cc1 (stereo not drawn) | -3.25% | 1.35% | 6.1% | -25% | -3.2% | 6.55%
33 | NC1=C(O)c2cccc3cccc(c23)C1=O | 9.95% | 12.2% | 11.8% | 2.35% | 9.45% | 16.4%
34 | COC(=O)C(C)Oc1ccccc1 (stereo not drawn) | 2.35% | -28.2% | -9.4% | -4.8% | -10% | -18.5%
35 | NCCn1[nH]c(=O)c2ncccc2c1=O | -59% | -27.6% | -4.45% | -49.1% | -6.6% | -14.9%
36 | CC1C(=O)CCC2CCCCC21 (stereo not drawn) | 18.1% | -17.4% | 8.05% | 7.95% | 12.2% | 17.2%
37 | CC(=O)[O][Ga]([Br])[O]C(C)=O | 6.3% | 11.8% | 12.3% | 14.4% | 15.7% | 0.5%
38 | Nc1ncnc2c1S(=O)(=O)NCN2 | 5.05% | -15.8% | 0.45% | -17.3% | -3.15% | -11.7%
